From PubChem BioAssay (Tox21) come the findings set out here.

A short description of assay [1]: qHTS assay to identify small molecule agonists of the estrogen receptor alpha (ER-alpha) signaling pathway in the presence of an antagonist - cell viability counter screen (AID 1259386).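 Also: series mostly up to about 92 µM; cells exposed to compounds for 22 h at 37 °C before the viability read; nearly all actives have a fitted effect of over 30% in size.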 The procedure, abridged:
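The test measures whether compounds kill ER-alpha reporter cells (VM7Luc4E2) under antagonist co-treatment (ICI-182,780, 10.0nM). Fluorescence from CellTiter-Fluor is read after a 22hr exposure.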
On the technique in general: In qHTS, concentration-response curves come from the screen itself.

Assay [2] addresses Progesterone receptor (Homo sapiens) (UniProt P06401). As to the kind of experiment: qHTS assay to identify small molecule agonists of the progesterone receptor (PR) signaling pathway (AID 1346784; calls by dose curve; also: nearly all actives have a fitted effect of over 30% in size). The method in brief: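 Agonist qHTS: compounds pinned onto 3,000 PR-UAS-bla HEK 293T cells per well in charcoal-stripped serum medium, 16hr at 37C, then beta-lactamase activity measured by LiveBLAzer FRET fluorescence after 2 hours at room temperature.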

Assay [3] can be described thus: qHTS assay to identify small molecule antagonists of the progesterone receptor (PR) signaling pathway - cell viability counter screen (AID 1346798). Also: series mostly up to about 92 µM; nearly all actives have a fitted effect of over 50% in size. The procedure, abridged:
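Cytotoxicity read as CellTiter-Glo luminescence (30 min, room temperature) in the same wells as the beta-lactamase readout. HEK293T PR-UAS-bla cells in charcoal-stripped 2% FBS received compound and R5020, then 16 h at 37C, 5% CO2.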

A short description of assay [4]: qHTS assay to identify small molecule agonists of the progesterone receptor (PR) signaling pathway - cell viability counter screen (AID 1346799; calls by dose curve; also: nearly all actives have a fitted effect of over 45% in size). The method in brief: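 Cytotoxicity measured by CellTiter-Glo luminescence (30 min, RT) in the same wells as the PR beta-lactamase agonist read. Those HEK293T cells had 16 h compound treatment at 37 C in 2% charcoal-stripped FBS medium.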

Assay [5] is described as follows: qHTS assay to identify small molecule antagonists of the TGF-beta/Smad signaling pathway - cell viability counter screen (AID 1346824). Also: nearly all actives have a fitted effect of over 50% in size. The procedure, abridged: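 SBE-bla HEK 293T cells, incubated overnight, then compound plus 0.25 ng/mL TGF-beta1 (stock added) for 5 hr at 37 C. Viability was read in the same wells by CellTiter-Glo luminescence after 30 min at room temperature.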

Assay [6] in a line: qHTS assay to identify small molecule agonists of the TGF-beta/Smad signaling pathway (AID 1346859; active = well fitted activation curve with a large enough effect in the signal ratio in the repeat runs, not every such curve was filed as active; the % refers to the signal ratio; also: series mostly up to about 77 µM). The procedure, abridged: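 Fluorescence (ex 405 nm; em 460 and 530 nm) was read 2 h after LiveBLAzer FRET substrate at RT. The preceding compound treatment of overnight-plated SBE-bla HEK293T cells lasted 5 h at 37 C.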
The target in assay [7] is Thyrotropin-releasing hormone receptor (Homo sapiens) (UniProt P34981). As to the kind of experiment: qHTS assay to identify small molecule antagonists of the thyrotropin-releasing hormone receptor (TRHR) signaling pathway (AID 1346877; active = well fitted inhibition curve with a large enough effect in the repeat runs, not every such curve was filed as active; also: series mostly up to about 51 µM). The procedure, abridged:
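Overnight-plated (18 h, 37 °C) HEK293 cells expressing TRHR were dye-loaded 2 h, treated with compound, then stimulated with TRH at 1 nM final. Fluorescence intensity was captured every second for 3 min.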

For assay [8] the target is unchanged. The experiment in a line: qHTS assay to identify small molecule agonists of the thyrotropin-releasing hormone receptor (TRHR) signaling pathway (AID 1346891; calls by dose curve; also: series mostly up to about 58 µM). The method in brief: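 Agonist-mode intracellular calcium readout: kinetic fluorescence over 3 min at 1 s intervals after compound addition to TRHR-HEK293 cells (18 h seeded, 2 h dye-loaded at 37 C). Fifteen concentrations, triplicates.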

Assay [9] in a line: Human pregnane X receptor (PXR) small molecule agonists, qHTS cell viability counter screen (AID 1346977). Also: nearly all actives have a fitted effect of over 50% in size. The method in brief: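 Same-well viability read: CellTiter-Fluor added after 23 hr compound exposure, fluorescence measured 1 hr later. Cells were PXR-Luc HepG2 seeded at 2,000/well in 5% charcoal-stripped FBS medium, rested 5 hr before dosing at 37 C.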
Assay [10] can be described thus: Caspase-3/7 induction in HepG2 cells by small molecules, qHTS assay (AID 1346978). Also: nearly all actives have a fitted effect of over 15% in size. The method in brief:
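Wild-type HepG2 cells, 2,000/well, settled 5 hr at 37 C and 5% CO2, then compound-treated for 17 hr; caspase-3/7 activity read by luminescent Caspase-Glo 3/7 after 30 min at room temperature.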

Assay [11] can be described thus: Caspase-3/7 induction in CHO-K1 cells by small molecules, qHTS cell viability counter screen (AID 1346979). Also: nearly all actives have a fitted effect of over 35% in size. The method in brief:
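Cytotoxicity counter screen: CellTiter-Fluor added to compound-treated wild-type CHO-K1 cells at 16 h (37C, 5% CO2), fluorescence measured 1 h later; same wells as caspase-3/7 measurement.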

A short description of assay [12]: Caspase-3/7 induction in CHO-K1 cells by small molecules, qHTS assay (AID 1346980). Also: nearly all actives have a fitted effect of over 15% in size. The procedure, abridged: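 Wild-type CHO-K1 cells exposed to compounds for 17hr at 37 C, 5% CO2. Caspase-3/7 activity then measured by Caspase-Glo 3/7 luminescence after 30min at room temperature.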
The target of assay [13] is Nuclear receptor subfamily 1 group I member 2 (Homo sapiens) (UniProt O75469). As to the kind of experiment: Human pregnane X receptor (PXR) small molecule agonists, qHTS assay (AID 1346982). Also: nearly all actives have a fitted effect of over 35% in size. Also: potency is read from the fitted curve at half-maximal effect. The procedure, abridged:
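Stable HepG2 line reporting PXR-mediated CYP3A4 expression via luciferase. Treatment: 24 hr with compounds in DMSO at 37 C. Detection: ONE-Glo luminescence.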

Assay [14] addresses Cytochrome P450 2D6 (Homo sapiens) (UniProt P10635). As to the kind of experiment: Cytochrome P450 Family 2 Subfamily D Member 6 (CYP2D6) small molecule antagonists: luciferase reporter qHTS assay (AID 1671196). Also: nearly all actives have a fitted effect of over 50% in size. Also: potency is read from the fitted curve at half-maximal effect. The method in brief: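 Chemicals tested for interference with CYP2D6 activity; proluciferin substrate, NADPH regeneration, 1 h at room temperature, luminescent detection.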
Background: A reporter such as luciferase makes a cellular process visible.

The nature of assay [15]: Caspase-3/7 induction in HepG2 cells by small molecules, qHTS cell viability counter screen (AID 1346981). Also: series mostly up to about 92 µM; nearly all actives have a fitted effect of over 30% in size. The method in brief: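 Treatment of HepG2 cells with DMSO-delivered compounds ran 16 hr at 37 C following a 5-hr pre-incubation of 2,000 cells/well. CellTiter-Fluor fluorescence, read after 1 hr, served as the viability measure in a qHTS format.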
Assay [16] has as its target Nuclear receptor subfamily 1 group I member 2 (Rattus norvegicus) (UniProt Q9R1A7). The experiment in a line: Rat pregnane X receptor (rPXR) activation by small molecules, qHTS assay (AID 1346983). Also: nearly all actives have a fitted effect of over 20% in size. The settings on record: rPXR luciferase reporter cells, One-Glo luminescence, 24 h; max activation: hits give high values. The method in brief:
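Cell-based rPXR activation assay: rPXR cells, 2,000 per well, rested 5hr at 37 C, then exposed to compounds in DMSO for 24 hr at 37 C. Luciferase activity read by One-Glo luminescence after 30 min at room temperature.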

Assay [17] concerns the target Nuclear receptor subfamily 1 group I member 2 (Homo sapiens) (UniProt O75469). The experiment in a line: CYP3A4 induction through human pregnane X receptor (PXR) by small molecules, qHTS assay (AID 1346984). Also: nearly all actives have a fitted effect of over 40% in size. Also: potency is read from the fitted curve at half-maximal effect. The procedure, abridged: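 After 24 h at 37C with compound, DPX-2 cells (HepG2, co-transfected PXR response element and CYP3A4 promoter-luciferase) got 3uM final P450-Glo Luciferin-IPA for 3 h; One-Glo luminescence followed.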

The target is the same in assay [18]. As to the kind of experiment: Human pregnane X receptor (PXR) activation by small molecules, qHTS assay (AID 1346985). Also: nearly all actives have a fitted effect of over 40% in size. The procedure, abridged: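 DPX-2 cells (HepG2 co-transfected with a PXR response element and a CYP3A4-promoter luciferase construct) were seeded at 2,000 per well, rested 5 hr at 37C, then exposed to DMSO-dissolved compounds for 24 hr. Activation was read as luciferase luminescence.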

The target of assay [19] is Progesterone receptor (Homo sapiens) (UniProt P06401). As to the kind of experiment: qHTS assay to identify small molecule antagonists of the progesterone receptor (PR) signaling pathway (AID 1346795; active = well fitted inhibition curve with a large enough effect in the signal ratio in the repeat runs, not every such curve was filed as active; the % refers to the signal ratio). The procedure, abridged:
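Antagonist mode with agonist R5020 at 1 nM final and 16 hr incubation at 37C. Reporter was beta-lactamase driven by UAS in HEK293T (PR-UAS-bla), 2% charcoal-stripped serum; signal from LiveBLAzer FRET substrate, 2 hr at room temperature.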

A short description of assay [20]: qHTS assay to identify small molecule agonists of the TGF-beta/Smad signaling pathway - cell viability counter screen (AID 1346829). Also: top concentration of the series differs between compounds; nearly all actives have a fitted effect of over 45% in size. The procedure, abridged:
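Here the cytotoxicity of library compounds is measured in SBE-bla HEK 293T cells treated for 5 hr, using CellTiter-Glo added to wells already read for the beta-lactamase reporter.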

Each structure is given as a SMILES string. A number with no mark means an inactive call. Results filed as inconclusive are left out. Activity calls are given as the source filed them. Unless noted, calls follow the shape of the dose curve; as a rule, active = well fitted curve in the direction sought with a large enough effect in the repeat runs; inconclusive = weak or mixed curves; inactive = no such curve, though single readings can be large; an effect the other way counts as inactive or inconclusive.
% is scaled to controls: 0 for no effect and ±100 for the full control effect.

Cytochrome P450 2D6 (Homo sapiens), sequence (P10635 whole entry, looked up): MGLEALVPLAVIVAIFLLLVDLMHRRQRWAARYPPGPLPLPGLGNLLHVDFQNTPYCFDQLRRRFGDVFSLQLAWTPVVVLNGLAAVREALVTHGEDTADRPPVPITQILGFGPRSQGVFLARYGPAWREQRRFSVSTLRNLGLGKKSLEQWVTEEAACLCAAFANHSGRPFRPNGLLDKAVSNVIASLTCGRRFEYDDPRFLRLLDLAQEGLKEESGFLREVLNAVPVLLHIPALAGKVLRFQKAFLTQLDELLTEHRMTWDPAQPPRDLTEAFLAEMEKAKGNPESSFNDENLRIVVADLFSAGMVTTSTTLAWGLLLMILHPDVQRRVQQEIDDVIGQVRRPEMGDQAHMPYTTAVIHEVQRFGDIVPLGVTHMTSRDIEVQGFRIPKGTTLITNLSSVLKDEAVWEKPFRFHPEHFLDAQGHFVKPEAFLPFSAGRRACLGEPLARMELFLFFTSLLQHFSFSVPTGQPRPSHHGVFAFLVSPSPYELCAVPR
Nuclear receptor subfamily 1 group I member 2 (Homo sapiens), sequence (O75469 whole entry, looked up): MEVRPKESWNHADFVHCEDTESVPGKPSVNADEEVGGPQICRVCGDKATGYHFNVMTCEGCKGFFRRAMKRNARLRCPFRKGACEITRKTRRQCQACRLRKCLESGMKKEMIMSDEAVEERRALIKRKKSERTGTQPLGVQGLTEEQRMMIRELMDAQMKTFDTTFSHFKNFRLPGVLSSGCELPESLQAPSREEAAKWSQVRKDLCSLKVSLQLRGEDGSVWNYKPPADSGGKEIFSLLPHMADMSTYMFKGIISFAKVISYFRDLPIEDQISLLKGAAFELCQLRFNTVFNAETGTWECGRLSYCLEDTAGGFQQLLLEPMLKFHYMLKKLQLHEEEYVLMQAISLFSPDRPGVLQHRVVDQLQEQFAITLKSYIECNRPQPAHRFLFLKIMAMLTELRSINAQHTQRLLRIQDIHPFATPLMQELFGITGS
Thyrotropin-releasing hormone receptor (Homo sapiens), sequence (P34981 whole entry, looked up): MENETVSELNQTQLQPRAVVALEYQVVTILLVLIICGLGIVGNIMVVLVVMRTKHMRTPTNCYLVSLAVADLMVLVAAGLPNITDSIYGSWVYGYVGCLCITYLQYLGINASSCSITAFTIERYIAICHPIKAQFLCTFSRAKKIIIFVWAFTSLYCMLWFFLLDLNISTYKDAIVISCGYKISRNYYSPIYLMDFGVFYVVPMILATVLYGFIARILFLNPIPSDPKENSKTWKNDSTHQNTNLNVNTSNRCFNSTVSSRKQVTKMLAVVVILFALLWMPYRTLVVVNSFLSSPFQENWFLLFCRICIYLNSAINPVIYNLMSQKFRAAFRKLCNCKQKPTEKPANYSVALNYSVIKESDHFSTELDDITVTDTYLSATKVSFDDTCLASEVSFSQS
Progesterone receptor (Homo sapiens), sequence (P06401 whole entry, looked up): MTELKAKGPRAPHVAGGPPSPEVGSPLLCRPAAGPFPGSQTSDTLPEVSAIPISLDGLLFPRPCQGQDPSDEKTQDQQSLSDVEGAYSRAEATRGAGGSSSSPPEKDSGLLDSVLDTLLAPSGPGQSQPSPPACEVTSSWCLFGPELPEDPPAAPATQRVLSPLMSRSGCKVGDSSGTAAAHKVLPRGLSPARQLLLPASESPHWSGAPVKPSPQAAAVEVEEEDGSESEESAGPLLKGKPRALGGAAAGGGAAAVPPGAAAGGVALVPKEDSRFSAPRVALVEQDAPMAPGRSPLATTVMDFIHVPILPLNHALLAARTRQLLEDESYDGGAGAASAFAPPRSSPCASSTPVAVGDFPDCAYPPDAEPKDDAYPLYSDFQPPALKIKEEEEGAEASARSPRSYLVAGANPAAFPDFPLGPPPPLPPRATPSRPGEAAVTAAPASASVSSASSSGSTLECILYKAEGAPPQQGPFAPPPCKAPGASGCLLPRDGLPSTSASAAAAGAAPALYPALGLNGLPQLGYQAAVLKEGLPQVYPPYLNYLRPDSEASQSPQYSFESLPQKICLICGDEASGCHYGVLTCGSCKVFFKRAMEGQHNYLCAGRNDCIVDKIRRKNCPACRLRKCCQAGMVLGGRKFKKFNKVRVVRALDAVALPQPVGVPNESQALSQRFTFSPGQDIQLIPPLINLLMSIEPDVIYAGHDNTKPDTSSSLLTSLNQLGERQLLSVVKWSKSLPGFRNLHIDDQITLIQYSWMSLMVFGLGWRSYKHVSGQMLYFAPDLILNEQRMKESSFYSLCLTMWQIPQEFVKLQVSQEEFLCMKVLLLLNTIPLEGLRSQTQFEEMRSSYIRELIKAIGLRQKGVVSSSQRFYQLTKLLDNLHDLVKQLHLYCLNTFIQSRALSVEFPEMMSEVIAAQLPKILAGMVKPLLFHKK
Nuclear receptor subfamily 1 group I member 2 (Rattus norvegicus), sequence (Q9R1A7 whole entry, looked up): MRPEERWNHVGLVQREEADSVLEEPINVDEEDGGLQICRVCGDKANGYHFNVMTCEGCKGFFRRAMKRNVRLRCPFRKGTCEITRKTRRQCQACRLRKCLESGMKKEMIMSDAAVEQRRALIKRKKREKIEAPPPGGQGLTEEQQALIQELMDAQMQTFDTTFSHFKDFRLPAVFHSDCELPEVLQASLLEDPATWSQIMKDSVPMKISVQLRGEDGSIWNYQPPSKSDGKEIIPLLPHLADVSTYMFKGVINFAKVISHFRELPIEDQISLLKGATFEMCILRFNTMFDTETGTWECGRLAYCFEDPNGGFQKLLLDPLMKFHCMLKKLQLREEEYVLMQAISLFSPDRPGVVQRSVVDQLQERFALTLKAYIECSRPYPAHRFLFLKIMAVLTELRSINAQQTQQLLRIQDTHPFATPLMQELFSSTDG

As to `CC(=O)SCc1ccco1`, the Potency result in assay [1], in assay [3], in assay [4], in [5], in assay [8] and in assay [9] was “inactive” throughout. The Potency result in [11], in assay [12], in assay [13] and in [14] was “inactive” each time. Also, the outcome in assay [2], in assay [6], in [7] and in [10] was inactive.

As for `CCN(CC)C(C)CN1c2ccccc2Sc2ccccc21` (stereo not given), the Potency result in assay [1], in assay [3], in assay [4], in assay [5], in [9] and in [11] was “inactive” each time. Besides, the Potency result in [12], in assay [15], in assay [13] and in [18] was “inactive” throughout. The outcome in assay [2], in [6] and in assay [10] was inactive. The max activation in assay [16] is -0.328%. For the same molecule, the values for the Potency in [17] and in assay [14] were 3.98 µM (active) and 30.9 µM (active), respectively.

Regarding `CCCCOC(O)CC` (stereo not given), the Potency result in assay [1], in assay [19], in [5], in assay [20], in assay [8] and in [9] was “inactive” throughout. In addition, the Potency result in assay [11], in assay [12], in [15], in [13] and in [14] was “inactive” each time. Moreover, the result in [2], in assay [6], in [7] and in assay [10] was inactive.

`C=C(C)C(=O)OCCOc1ccccc1`: the Potency entry in [1], in [19], in assay [4], in assay [5], in [20] and in assay [8] was “inactive” throughout. For the same molecule, the Potency entry in assay [9], in [11], in [12], in assay [15], in assay [13] and in [14] was “inactive” each time. The molecule was classed as inactive in assay [2], in assay [6], in assay [7] and in assay [10].

For the molecule `Cc1cccc(OCCOc2cccc(C)c2)c1`, the Potency entry in assay [1], in assay [5], in [20], in assay [8], in [9] and in assay [11] was “inactive” each time. The Potency entry in assay [12], in assay [15] and in [14] was “inactive” throughout. Further, the molecule was called inactive in assay [2], in assay [6] and in assay [7]. Further, the Potency in assay [13] was 18.3 µM (active).

Consider `CCOc1cc(OCC)c(C(=O)CCC(=O)O)cc1OCC`, for which the Potency entry in [1], in assay [3], in assay [5], in assay [20], in [8] and in [11] was “inactive” in each case. Further, the Potency result in assay [12], in assay [15], in assay [13], in [17], in assay [18] and in assay [14] was “inactive” each time. For the same molecule, the molecule was classed as inactive in assay [2] and in [7]. For the same molecule, the max activation in assay [16] was -2.62%.

Regarding `O=c1[nH]cnc2ccccc12`, the Potency entry in [1], in assay [3], in assay [4], in [5], in assay [9] and in assay [12] was “inactive” each time. For the same molecule, the Potency result in assay [15] and in assay [14] was “inactive” throughout. The result in assay [2] and in assay [6] was inactive. Besides, the Potency in assay [13] is 0.398 µM (active).
